Screening data: PubChem BioAssay, National Center for Advancing Translational Sciences (NCATS)
Sfp PPTase inh: blocks B. subtilis Sfp PPTase activity; Potency, µM, without a hit: largest response in the series, negative = inhibition, most hits filed as inhibitors; Biochemical Sfp PPTase activity, qHTS; 310,000 tested, 3.5% active; Q9F4F7; AID 1490;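 further: the enzyme is Sfp with the accession as filed and its product quenches rhodamine fluorescence; 0% = enzyme reaction without inhibitor and -100% = no enzyme wells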
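Step 1, compound plus 15 nM Sfp-PPTase, 15 min, room temperature. Step 2, add rhodamine-CoA (5 uM) and BHQ-2-YbbR (12.5 uM). Step 3, read 525/598 nm fluorescence at 0 and 30 min.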
VDR inh: inhibitors of human vitamin D receptor; 400,000 tested, 0.93% active; Potency, µM, for the others: max response, negative = inhibition, usual class: inhibitors; P11473; AID 504847; VDR-SRC2-3 peptide fluorescence polarization, 2 h
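Signal is fluorescence polarization, reporting how far test compounds block the interaction of VDR with the SRC2-3 coregulator peptide after a 2 h room-temperature incubation.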
PLK1 PBD inh: PLK1 (human) polo-box domain binding inhibition; P53350; Plk1 PBD binding of FITC phosphopeptide, fluorescence polarization; Potency, µM, inactives show max response, negative = inhibition, usual class: inhibitors; 360,000 tested, 2.8% active; AID 720504; further: series mostly up to about 57 µM; nearly all actives have a fitted effect of over 65% in size
Target sequence (P53350 whole entry, looked up, the tested form may be a part): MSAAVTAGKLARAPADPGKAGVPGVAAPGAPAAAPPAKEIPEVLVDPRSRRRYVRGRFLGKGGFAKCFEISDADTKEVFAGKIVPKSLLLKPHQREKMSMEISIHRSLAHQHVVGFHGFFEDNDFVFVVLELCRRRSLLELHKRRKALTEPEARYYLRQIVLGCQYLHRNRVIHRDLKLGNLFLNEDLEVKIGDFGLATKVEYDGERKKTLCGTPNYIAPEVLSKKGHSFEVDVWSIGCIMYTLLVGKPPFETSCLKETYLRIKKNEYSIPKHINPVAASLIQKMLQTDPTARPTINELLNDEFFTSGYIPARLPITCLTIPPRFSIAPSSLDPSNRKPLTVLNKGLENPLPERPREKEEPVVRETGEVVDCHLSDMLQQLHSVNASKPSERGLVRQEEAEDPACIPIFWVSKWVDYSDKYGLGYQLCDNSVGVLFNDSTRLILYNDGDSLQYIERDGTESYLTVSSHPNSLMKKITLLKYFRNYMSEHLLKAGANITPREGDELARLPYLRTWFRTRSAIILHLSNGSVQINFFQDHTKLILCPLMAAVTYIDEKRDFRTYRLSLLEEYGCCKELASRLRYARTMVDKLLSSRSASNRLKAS
Tau fibril ThT: blocks human tau fibril formation measured by thioflavin T; recombinant tau K18 P301L, heparin-induced fibrillization, ThT fluorescence; 270,000 tested, 2.1% active; P10636; Potency, µM (top dose mostly 57.4 µM), without a hit: at the top dose activity, negative = inhibition, usual class: inhibitors; AID 1460; further: nearly all actives have a fitted effect of over 55% in size
Target sequence (P10636 561-689 P618L limits assumed): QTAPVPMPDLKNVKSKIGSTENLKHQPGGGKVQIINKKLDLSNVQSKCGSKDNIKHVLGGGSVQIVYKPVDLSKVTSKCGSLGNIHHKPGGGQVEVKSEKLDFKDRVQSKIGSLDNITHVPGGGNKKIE
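In this qHTS, human K18 P301L tau is incubated with compound and heparin for 6 hr at 37 C, and Thioflavin T fluorescence then reports fibril load.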
Tau fluor cs: counter-screen for tau fibril formation inhibitors; tau K18 P301L Alexa594 fluorescence, heparin fibrillization; AID 1463; 280,000 tested, 0.93% active; Potency, µM (series often up to 57.7 µM), without a hit: at the highest dose activity change, negative = decrease; further: nearly all actives have a fitted effect of over 55% in size
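Human tau K18 P301L (15 uM unlabeled, 0.24 uM Alexa 594-labeled) in 100 mM sodium acetate pH 7 with 20 uM heparin, 6 hr at 37 C. ThT 30 uM added, 1 hr ambient; Alexa 594 FP and total fluorescence read at 555/632 nm.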
Tau FP inhib: tau fibrillization inhibition (FP); K18 P301L tau heparin fibrillization, Alexa594 FP, 6 h; AID 1468; Potency, µM (series often up to 57.7 µM), inactives show at the top dose activity, negative = inhibition, hits mostly inhibitors; 280,000 tested, 0.39% active; further: nearly all actives have a fitted effect of over 55% in size
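FP of Alexa 594-tau after heparin (20 uM) induction. Substrate: human K18 P301L, 15 uM unlabeled, 0.24 uM labeled. Buffer 100 mM sodium acetate pH 7. 6 hr, 37 C.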
The depositor's hits bear a star; [ ] = another dose, or the depositor's remark. The list is not random: actives were taken first. Their share in the collection is about 6%. The call rests on the fitted dose curve; in most records, active means well fitted curve in the direction sought with a large enough effect; inconclusive means small, poorly fitted or top-dose-only effect, or another doubt; inactive means no such curve, though single readings can be large; an effect the other way counts as inactive or inconclusive. Unless noted, on the % scale 0 is the no-effect control and ±100 the full control effect; potency means the concentration at half of the fitted maximal effect.

What do the screens show for `CCn1c(=S)sc2c(=O)n(-c3ccccc3)c(=S)[nH]c21`?
Sfp PPTase inh: -26%; VDR inh: -9%; PLK1 PBD inh: -15%; Tau fibril ThT: inconclusive; Tau fluor cs: -18%; Tau FP inhib: inconclusive

Results for CCN(CC)S(=O)(=O)c1ccc(NC(=O)c2c(C)oc3ncnc(N4CCCCC4)c23)cc1 ?
VDR inh: 5%; Tau fibril ThT: -5%; Tau fluor cs: -21%; Tau FP inhib: -1%

How did CN(C)c1ccc(/C=C/C(=O)c2cccnc2)cc1 do in these assays?
Sfp PPTase inh: 8%; VDR inh: -10%; PLK1 PBD inh: 51%; Tau fibril ThT: 5µM*; Tau fluor cs: inconclusive; Tau FP inhib: 4%

How did Cc1ccc2c(=O)c(C(=O)c3ccc(F)cc3)cn(CC(=O)NCc3ccccc3Cl)c2n1 do in these assays?
VDR inh: 6%; Tau fibril ThT: 1%; Tau fluor cs: 0%; Tau FP inhib: -7%

Results for c1ccc(Nc2ncnc3c2oc2ccccc23)cc1 ?
Sfp PPTase inh: 79µM*; VDR inh: 19%; PLK1 PBD inh: -2%; Tau fibril ThT: -10%; Tau fluor cs: -7%; Tau FP inhib: 2%

How did COc1ccc(C2NC(=O)C(C#N)=C(S)N2c2ccc(C)cc2)cc1OC (stereo not given) do in these assays?
Sfp PPTase inh: 32µM*; VDR inh: 32µM*; PLK1 PBD inh: inconclusive; Tau fibril ThT: 32µM*; Tau fluor cs: -19%; Tau FP inhib: inconclusive

What do the screens show for `Cc1cc(C)c2c(N)c(S(=O)(=O)c3ccccc3)sc2n1`?
Sfp PPTase inh: 89µM*; VDR inh: 3%; PLK1 PBD inh: -29%; Tau fibril ThT: 0%; Tau fluor cs: -14%; Tau FP inhib: 1%

What do the screens show for `COc1ccc(S(=O)(=O)CCC(=O)Nc2cc(C)ccc2OC)cc1`?
Sfp PPTase inh: 50µM*; VDR inh: -14%; PLK1 PBD inh: -11%; Tau fibril ThT: 3%; Tau fluor cs: -5%; Tau FP inhib: -3%

How did N#Cc1ccc2c(c1)C[C@]1(c3ccsc3)Oc3c(c(=O)oc4ccccc34)C2O1 do in these assays?
Sfp PPTase inh: -16%

How did Oc1ccc(Br)cc1C=Nc1ccc(Cl)cc1 do in these assays?
Sfp PPTase inh: 6%; VDR inh: -4%; PLK1 PBD inh: 21µM*; Tau fibril ThT: -5%; Tau fluor cs: -5%; Tau FP inhib: -4%

Results for Cc1cccc(NC(=O)c2c(NC(=O)c3ccccc3)sc3c2CCC3)c1 ?
VDR inh: -8%; Tau fibril ThT: -8%; Tau fluor cs: -22%; Tau FP inhib: -6%

Results for O=C(NCCCCc1ccccc1)c1cccc(NC(=O)C2CC2)c1 ?
VDR inh: 79µM*; PLK1 PBD inh: 19µM*

Results for COC(=O)c1ccc(Oc2cc(C)nc(SC)n2)cc1 ?
Sfp PPTase inh: 10%; VDR inh: inconclusive; PLK1 PBD inh: 12µM*; Tau fibril ThT: -6%; Tau fluor cs: -2%; Tau FP inhib: -2%

How did O=C(OCCN1C(=O)c2cccc3c(N4CCOCC4)ccc(c23)C1=O)c1ccccc1Cl do in these assays?
Sfp PPTase inh: 5%; VDR inh: 8%; PLK1 PBD inh: inconclusive; Tau fibril ThT: -8%; Tau fluor cs: -29%; Tau FP inhib: 5%

Results for CC1=C(C(=O)O)N2C(=O)[C@@H](NC(=O)C(N)C3=CCC=CC3)[C@H]2SC1 (stereo not given in full) ?
VDR inh: inconclusive; Tau fibril ThT: inconclusive; Tau fluor cs: -30%; Tau FP inhib: inconclusive

Results for C=CCN1C(=O)/C(=C2/C(=O)N(CC(=O)O)c3ccccc32)S/C1=N/c1nccs1 ?
Sfp PPTase inh: -21%; Tau fibril ThT: 7.1µM*; Tau fluor cs: inconclusive; Tau FP inhib: -19%

What do the screens show for `CN(C)C(=S)N=c1ssc(=S)n1Cc1cccnc1`?
VDR inh: 50µM*; PLK1 PBD inh: 27µM*

Results for Cc1ccc(C)c(-n2c3nc(=O)[nH]c(=O)c-3cc3cc([N+](=O)[O-])ccc32)c1 ?
Sfp PPTase inh: 50µM*; VDR inh: inconclusive; PLK1 PBD inh: 7.5µM*; Tau fibril ThT: 1%; Tau fluor cs: -4%; Tau FP inhib: 7%

How did Cc1nn(C)c(C)c1S(=O)(=O)N1CCC(C(=O)NC2CCCc3ccccc32)CC1 (stereo not given) do in these assays?
Sfp PPTase inh: 10%; VDR inh: -15%; PLK1 PBD inh: 27µM*; Tau fibril ThT: -4%; Tau fluor cs: -5%; Tau FP inhib: 1%

How did CN(C)CC/C=C1\c2cc(F)ccc2CSc2ccccc21 do in these assays?
Sfp PPTase inh: 79µM*; VDR inh: 8%; PLK1 PBD inh: -7%; Tau fibril ThT: -9%; Tau fluor cs: 2%; Tau FP inhib: 3%

What do the screens show for `FC(F)(F)c1ccccc1/C=N/n1c(COc2ccccc2)n[nH]c1=S`?
Sfp PPTase inh: 50µM*; VDR inh: -14%; PLK1 PBD inh: 30µM*

How did Cc1ccc(NC(=O)Nc2sc(=S)n(C)c2C)cc1 do in these assays?
Sfp PPTase inh: 56µM*; VDR inh: -11%; PLK1 PBD inh: inconclusive; Tau fibril ThT: inconclusive; Tau fluor cs: inconclusive; Tau FP inhib: 14%

What do the screens show for `CCc1ccc(Nc2ccc3nonc3c2[N+](=O)[O-])cc1`?
VDR inh: -7%; PLK1 PBD inh: -9%

What do the screens show for `CCOC(=O)C1=CC[C@@H](c2ccccc2)N(S(=O)(=O)c2ccc(C)cc2)[C@H]1C#N`?
PLK1 PBD inh: 6.7µM*

Results for Cc1ccnc(SCC(=O)c2ccc(Br)cc2)c1C#N ?
Sfp PPTase inh: -29%; VDR inh: 13%; PLK1 PBD inh: -12%; Tau fibril ThT: -6%; Tau fluor cs: -22%; Tau FP inhib: -6%

What do the screens show for `Fc1ccc(-c2cnn3c(-c4ccncc4)ccnc23)cc1`?
Sfp PPTase inh: 10%; VDR inh: -19%; PLK1 PBD inh: 0%; Tau fibril ThT: 3.2µM*; Tau fluor cs: -2%; Tau FP inhib: 3%

How did COc1ccc(C[C@H]2CN3C(=NC[C@@H]3Cc3ccc(O)cc3)N2C[C@H](C)NC(=O)c2ccc(C)c(Br)c2)cc1 do in these assays?
Sfp PPTase inh: inconclusive; VDR inh: -17%; PLK1 PBD inh: -23%; Tau fibril ThT: -11%; Tau fluor cs: -13%; Tau FP inhib: 0%

What do the screens show for `Cc1nn(-c2ccccc2)cc1C(c1c(N)[nH]c(=S)[nH]c1=O)c1c(N)[nH]c(=S)[nH]c1=O`?
Sfp PPTase inh: 22µM*; VDR inh: 10%; PLK1 PBD inh: -24%; Tau fibril ThT: inconclusive; Tau fluor cs: inconclusive; Tau FP inhib: -14%
